# Shown are actives, neighbours in structure and some others; about 10% of the full set was active somewhere.
# HP1b chromo inh = inhibitors of HP1-beta chromodomain binding to methylated histone tails; AlphaScreen HP1-beta / biotin-H3K9me3 peptide binding; Potency, µM (highest dose often 114 µM), inactives show top-dose activity change, negative = inhibition, actives largely listed as inhibitors; hit rate 0.56% among 390,000; further: potency means the concentration at half of the fitted maximal effect; nearly all actives have a fitted effect of over 70% in size
#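 AlphaScreen: HP1-beta (50 nM) preformed 30 min with biotin-H3(1-18)K9me3 peptide (50 nM) in PBS pH 7.4, 0.01% Tween-20. Compound added for 30 min at RT, then streptavidin donor/nickel chelate acceptor beads (10 ug/mL) for 30 min.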
# JMJD2A Tudor inh = JMJD2A Tudor domain (human) inhibition; O75164; AlphaScreen JMJD2A-Tudor / H3K4me3 peptide binding; Potency, µM (doses to about 114 µM), for inactives: at the top dose activity change, negative = inhibition, most hits filed as inhibitors; hit rate 4.4% among 390,000; AID 504339; further: potency means the concentration at half of the fitted maximal effect; on the % scale 0 is the no-effect control and ±100 the full control effect; nearly all actives have a fitted effect of over 50% in size
# G9a inh = inhibitors of human histone lysine methyltransferase G9a | Q96KQ7 | G9a H3K9 monomethylation, AlphaScreen, 2 h | Potency, µM (highest dose often 102 µM), inactives show at the highest dose activity, negative = inhibition, usual class: inhibitors | hit rate 8.8% among 350,000; further: potency means the concentration at half of the fitted maximal effect; on the % scale 0 is the no-effect control and ±100 the full control effect; nearly all actives have a fitted effect of over 75% in size
#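 Methyltransferase reactions run at room temperature for 2 h (20 nM enzyme, 500 nM biotin-H3K9 peptide, 20 uM SAM) after a 15 min compound preincubation; product detected by AlphaScreen beads and anti-H3K9me1 antibody.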
# BAZ2B inh = BAZ2B (human) inhibition; AlphaScreen BAZ2B-H3K14Ac peptide displacement; Q9UIF8; Potency, µM (titrated, usually from 114 µM), inactives show top-dose activity change, negative = inhibition, usual class: inhibitors; hit rate 4.4% among 360,000; further: potency means the concentration at half of the fitted maximal effect; on the % scale 0 is the no-effect control and ±100 the full control effect; nearly all actives have a fitted effect of over 60% in size
#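 In this displacement format the biotinylated H3(5-23) peptide acetylated at Lys14 serves as ligand at 50 nM, with BAZ2B at 50 nM in PBS pH 7.4 containing 0.01% Tween-20. Donor and acceptor beads are 10 ug/mL final.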
# Six1-Eya2 inh = Six1/Eya2 interaction inhibition; AlphaScreen GST-Six1/His-Eya2 binding, biochemical; hits give low values; activity change, % (test concentration not listed); hit rate 0.56% among 360,000; AID 651725; in the data active means activity change below about -65%; inconclusive means mostly about -30% to -63%; further: on the % scale 0 is the no-effect control and ±100 the full control effect
#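 AlphaScreen with GST-Six1 and His-Eya2 (5X mix: 250 nM and 500 nM), glutathione donor and nickel acceptor beads; buffer 50 mM Tris pH 8.0, 300 mM NaCl, 1 mM TCEP; 1 h at 37 C in the dark.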
# CtBP-E1A blk = blocks the CtBP interaction with E1A; hit rate 0.49% among 340,000; AID 651724; activity change, % (no concentration beside the values); AlphaScreen GST-E1A/His-CtBP binding, 1536-well; hits give low values; in the data active means activity change below about -65%; inconclusive means mostly about -30% to -63%; further: on the % scale 0 is the no-effect control and ±100 the full control effect
#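 GST-E1A and His-tagged CtBP (125 nM each as 5X stock) were preincubated with pin-transferred compound for 2 h at 37 °C in the dark, then glutathione donor and nickel acceptor beads were added for 1 h before AlphaScreen reading.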
# Numbers without * were called inactive; u = inconclusive; x = no result given; [ ] = another dose, or the depositor's remark. Unless noted, the call rests on the fitted dose curve; in most records, active means well fitted inhibition curve with a large enough effect; inconclusive means small, poorly fitted or top-dose-only effect; inactive means no such curve, though single readings can be large or run the other way.
SMILES,HP1b chromo inh,JMJD2A Tudor inh,G9a inh,BAZ2B inh,Six1-Eya2 inh,CtBP-E1A blk
CCC(CO)n1c(=S)[nH]c2cc(OC)c(OC)cc2c1=O (stereo unspecified),38%,25µM*,18µM*,-17%,-5,-9
CCC(=O)Nc1nnc(S(=O)(=O)N(C)Cc2ccc(Cl)cc2)s1,5%,-10%,-8%[59 µM],-13%,x,x
O=C(CNC(=O)c1cccc(-n2cnnn2)c1)Nc1ccc(F)c(F)c1,1%,89µM*,u,12%,-19,-7
COc1cc(SC)ccc1C(=O)NCCCn1ccnc1,51%,-8%,13%,-3%,-5,1
O=C(Nc1ccccc1)Nc1ccc(F)c([N+](=O)[O-])c1,6%,-26%,-8%[59 µM],-6%,-2,-3
CN(CC(=O)Nc1c(Cl)cccc1Cl)C(=O)c1cccc(-n2cccc2)c1,32µM*,14µM*,3%[0.501 µM],35µM*,-29,-10
O=C(CCSc1nnc2scc(-c3ccccc3)n12)NCc1ccc2c(c1)OCO2,14%,-18%,5%[59 µM],0%,-1,-6
CCc1nn(CC(=O)N2CCCCC2)c(=O)c2cc3sccc3n12,22%,-5%,7%[59 µM],0%,x,x
COc1ccc2nc(NC(=O)CSc3nc(SC)ns3)sc2c1,17%,-8%,20µM*,-9%,5,-1
Cc1ccc(NC(=S)c2ccc3ccccc3n2)c(C)c1,11µM*,u,8.9µM*,13µM*,-11,-14
Cc1ccc(N2C(=O)c3ccccc3C2Nc2ccc(S(=O)(=O)N3CCCCC3)cc2)nc1 (stereo unspecified),14%,-29%,u,1%,-12,2
Cc1ccc(-n2[nH]c(C)c(/C=N/n3c(C)nc4ccccc4c3=O)c2=O)cc1,32%,-14%,-6%,4%,-15,-17
CCOC(=O)CNCCC(=O)c1ccc(Br)cc1,22%,u,7.1µM*,u,1,-4
COc1ccc(N=C2C(=O)N3c4c(cccc42)C(C)=CC3(C)C)cc1,28µM*,14µM*,10µM*,35µM*,-22,-21
CSc1ccccc1NC(=O)CN(C)C(=O)COc1cccc2cccnc12,0%,22µM*,x,x,-85*,-85*
O=S(=O)(Nc1nnc(C2CC2)s1)c1ccccc1,48%,-2%,50µM*,-13%,-1,x
CC(=O)c1n[nH]nc1NC(=O)c1ccccc1,6%,20µM*,50µM*,50µM*,-14,-21
CCCCN(C(=O)Cc1ccc(S(=O)(=O)N2CCOCC2)s1)c1c(N)n(CC(C)C)c(=O)[nH]c1=O,7%,-22%,u,19%,9,-8
Cc1ccc(NC(=O)CCCN2C(=S)NC(C)(C)CC2C)cc1 (stereo unspecified),11%,-17%,-4%,-20%,-13,-17
COc1cccc(C(=O)NCCS(=O)(=O)NCc2ccco2)c1,20%,-5%,20µM*,-23%,-3,6
OCC1(CO)COC2(CCCC2)N1,-6%,16µM*,-5%[12.7 µM],4%,6,7
CC(NC(=O)c1cccc(S(=O)(=O)N2CCN(Cc3ccccc3)CC2)c1)c1ccc(Cl)cc1 (stereo unspecified),-3%,-16%,-40%,-1%,-2,-7
Cc1ccc(C2(C)NC(=O)N(CC(=O)NCCC3=CCCCC3)C2=O)cc1 (stereo unspecified),59%,-15%,u,15%,2,6
Fc1ccccc1N1CCN(C2CCCN(Cc3ccccc3C(F)(F)F)C2)CC1 (stereo unspecified),16%,-18%,x,-12%,-4,-6
O=[N+]([O-])c1ccc(Nc2cccc(F)c2)nc1,31%,-11%,50µM*,-20%,1,-7
SMILES,HP1b chromo inh,JMJD2A Tudor inh,G9a inh,BAZ2B inh,Six1-Eya2 inh,CtBP-E1A blk
Cc1cc(N)c2cc(NC(=O)/C=C/c3ccccc3Cl)ccc2n1,-20%,63µM*,25µM*,u,-7,-7
C=C1C(=O)CC2=C1[C@](Cc1ccc(F)cc1)(C(=O)OC)N(C(=O)c1ccccc1)C2,x,x,x,x,8,4
COc1cccc(-c2cc3c(=O)n(-c4ccccc4)c(=S)[nH]c3s2)c1,23%,-35%,u,9%,-7,3
COc1cc(-c2ccc3ncnc(NCC4CCCO4)c3c2)cc(OC)c1OC (stereo unspecified),x,-23%,x,x,x,x
CC1=C(C(=O)OC(C)C)C(c2cccs2)N2C(=O)CCSC2=N1 (stereo unspecified),4%,-23%,1%[59 µM],-19%,3,7
CCOC(=O)c1c(NC(N)=O)sc(C)c1C,43%,-13%,2%[59 µM],-10%,-1,2
c1ccc(Cc2nnc3sc(-c4ccc5c(c4)OCO5)nn23)cc1,u,-26%,x,x,-1,1
Cc1cccc(NC(=O)C2C3CCC4C(CCC32)C4(Cl)Cl)c1 (stereo unspecified),38%,-3%,-8%[59 µM],2%,4,1
COc1cccc(NC(=O)/C=C/c2ccco2)c1,-2%,-30%,35µM*,-32%,-7,0
Cc1ccc(C(=O)Nc2nc(-c3ccccn3)cs2)o1,27%,50µM*,u,18µM*,-93*,u
c1coc(CNc2nc(N3CCCCC3)nc3ccccc23)c1,2%,-26%,u,u,-8,0

# Compound activity from PubChem BioAssay.
